Results on 13 molecules are retold here after PubChem BioAssay (NCI).

What all share (assay): NCI-60 one-dose screen, 48 h (100 = growth as untreated, 0 = no growth, -100 = all killed)
What all share (settings): 10 µM

Test [1] deals with HCT-15 colon.
Test [2] deals with HT29 colon.
Test [3] deals with SNB-75 CNS.
Test [4] has as its system SNB-19 CNS.
Test [5] deals with U251 CNS.
For test [6], the system named is PC-3 prostate.
Test [7] concerns SK-MEL-5 melanoma.
For test [8], the system named is UACC-62 melanoma.
In test [9] the test system is LOX IMVI melanoma.
The test system of test [10] is SK-MEL-28 melanoma.

About 83,000 compounds went through this panel and 20% of them were active in at least one assay; those are over-represented in the sample as a whole.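 Each cell line was grown in a 96-well plate and treated with one concentration of compound for 48 hours. Values below 10 were considered active.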 Values without a mark were called inactive. Active and inactive are the calls of the source.

As to `S=C1N(c2ccccc2)CN(C2CCCCC2)CN1c1ccccc1`, the growth in [1] was 95.3%; in test [2], 99.5%; in test [3] it was 90.1%; in [4], 95.3%; in test [5], 98.5%; in test [6], 84%. Besides, the growth in [7] was 97.9%; in test [8], 97.7%; in test [9], 95.6%; in [10], 104%.

With `S=C(SSC(=S)N(c1ccccc1)c1ccccc1)N(c1ccccc1)c1ccccc1`, the growth in test [1] was 103%; in test [2] it was 96.6%; in test [3] it was 100%; in test [4], 99.4%; in [5], 87.9%; in [6], 81.9%. Moreover, the growth in test [7] is 102%; in test [8] it was 103%; in [9] it was 95.2%; in test [10] it was 111%.

`CC[C@H]1OC(=O)[C@H](C)[C@@H](O[C@H]2C[C@@](C)(OC)[C@@H](O)[C@H](C)O2)[C@H](C)[C@@H](O[C@@H]2O[C@H](C)C[C@H](N(C)C)[C@H]2O)[C@](C)(OC)C/C(C)=C2/O[C@@]1(C)C=C2C`: the growth in test [1] was -33.5% (active); in test [2] it was -7.11% (active); in test [3], 49.1%; in test [4], 57.4%; in [5] it was 2.36% (active); in test [6], 53.3%. The growth in [7] was 18.8%; in test [8], -83.8% (active); in test [9], -85.1% (active); in test [10], -57.1% (active).

As for `O=C(NCCNC(=O)c1ccc(F)cc1)Nc1ccc(-n2cc(-c3ccncc3)c(-c3ccc(Cl)c(O)c3)n2)cc1`, the growth is 19.5% in test [1]; -45.3% (active) in test [2]; 18.7% in test [3]; 22.7% in [4]; -19.9% (active) in test [5]; -5.9% (active) in test [6]. Besides, the growth was -84.9% (active) in test [7], 7.05% (active) in test [8], -3.97% (active) in test [9] and 18.4% in [10].

Regarding `Cc1ccc(C(SCC(N)C(=O)O)(c2ccc(C)cc2)c2ccc(C)cc2)cc1` (stereo not given), the growth in [1] was 30.1%; in [2], 14.1%; in test [3] it was -6.9% (active); in test [4], 30.4%; in test [5], 25.4%; in [6], 11.2%. Also, the growth in test [7] is 16.5%; in [8] it was 30.7%; in [9] it was 40.6%; in test [10] it was 56.6%.

On to `C=CCNCCN1C(=O)c2ccc3c4c(ccc(c24)C1=O)C(=O)N(CCNCC=C)C3=O`, for which the growth in [1] is -67.4% (active); in test [2], -44.9% (active); in test [3], -37.9% (active); in [4] it was -88.1% (active); in test [5] it was -89.4% (active); in [6], -7.8% (active). Also, the growth in test [7] is -95.4% (active); in [8], -74.9% (active); in test [9], -78.8% (active); in [10] it was -57% (active).

Turning to `O=C(CCC(C(=O)c1ccccc1)c1ccccc1)c1ccccc1` (stereo not given), the growth in [1] was 45.8%; in test [2] it was 34.1%; in test [3], 79.9%; in test [4], 89.8%; in [5], 90.4%; in test [6], 55.5%. Also, the growth was 82.5% in test [7], 63% in test [8], 91.9% in test [9] and 80.5% in test [10].

As for `COc1cc2cc(Oc3ccc(NC(=O)c4ccc(Cl)c(C(F)(F)F)c4)cc3)c(C)nc2cc1OC`, the growth in [1] is 26.9%; in test [2], 26%; in test [3] it was 68.4%; in test [4], 39.3%; in [5] it was 2.03% (active); in [6], 4.32% (active). Also, the growth in test [7] was 25.5%; in [8] it was 13.9%; in test [9], 33%; in test [10] it was 66.9%.

As to `COc1ccc(/C=C2\CCCC3=C2NC(N)=NC3c2ccc(OC)cc2)cc1` (stereo not given), the growth is 92.9% in test [1]; 93.2% in [2]; 87.4% in [3]; 92.1% in test [4]; 90.6% in test [5]; 86.7% in test [6]. The growth in test [7] was 56.2%; in test [8], 68%; in test [9], 73.6%; in test [10], 98.5%.

Turning to `COc1cc(-c2nn(-c3cccc(NC(=O)CCN4CCN(Cc5ccccc5)CC4)c3)cc2-c2ccncc2)ccc1Cl`, the growth in [1] was 11.8%; in test [2] it was -20.2% (active); in test [3], -10.3% (active); in test [4], 39.9%; in [5], 6.53% (active); in test [6], 7.06% (active). The growth in test [7] was -95.3% (active); in test [8], 10.7%; in [9], -88.6% (active); in [10], -85.4% (active).

Consider `COc1ccc(-c2cc(-c3ccc(Cl)cc3)nc(SCCCC(=O)NO)n2)cc1`, for which the growth was 14.5% in test [1]; 13.3% in test [2]; -6% (active) in test [3]; 13.5% in test [4]; 5.21% (active) in [5]; 0.504% (active) in test [6]. Besides, the growth was -52.5% (active) in test [7], -57.2% (active) in test [8], -24.9% (active) in test [9] and 31.9% in test [10].

With `CNC(=O)c1cn(C2CC2)c2cc(N3CCN(C(=O)c4cc(OC)c(OC)c(OC)c4)CC3)c(F)cc2c1=O`, the growth in test [1] is 100%; in [2] it was 99.2%; in [3] it was 96%; in test [4], 96.4%; in test [5], 96.3%; in test [6], 89.9%. Further, the growth is 98.3% in test [7], 96.5% in [8], 94.7% in test [9] and 105% in [10].

For the molecule `COc1ccc(-c2onc(N)c2-c2cc(OC)c3c(c2)OCO3)cc1`, the growth was 23.9% in test [1]; 7% (active) in test [2]; 17.7% in [3]; 52.8% in test [4]; 18.6% in test [5]; 61.4% in test [6]. In addition, the growth in test [7] is 1.27% (active); in test [8], 42.7%; in [9] it was 34.7%; in test [10], 47.4%.
